# Results filed as inconclusive are left out. Activity calls are given as the source filed them. Rule for the calls: active = hit-call score of the fitted dose curve at least 0.9, where 1 is the maximum; inconclusive = response in the unintended direction; inactive = score below 0.9.
# Legend:
# [1] = ACEA_ER_AUC_viability: ACEA Biosciences xCELLigence Real-Time Cell Analysis on Estrogen Receptor Agonism for Viability (AID 2283782);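 note: hit means loss of impedance signal meaning reduced cell growth or viability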
# Procedure, shortened: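 Viability endpoint: reduced impedance area under the curve relative to DMSO, recorded by real-time electrode sensing over ~80 h of continuous exposure. Duplicate plates of T47D in hormone-depleted medium; eight concentrations, 1:4 dilutions, 100 uM maximum.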
# [2] = STM_H9_NormalizedViability: Cytotoxicity Assessment at 120 hours in the Stemina devTOX quickPredict H9 human embryonic stem cell (hESC)-based Assay (AID 2283784)
# Procedure, shortened: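 Here, H9 cells received test compound with daily medium renewal. Each plate included methotrexate references (1uM, 5 nM), 0.1% DMSO and media blanks; CellTiter-Fluor RFU was normalized to DMSO.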
# [3] = target: AR (gene 367) (UniProt P10275); assay: ACEA_AR_antagonist_80hr: ACEA Biosciences xCELLigence Real-Time Cell Analysis on Androgen Receptor Antagonism for Proliferation (AID 2283787);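 note: 22Rv1 human prostate cancer cells with growth followed by electrical impedance; hits lower the impedance growth signal relative to DMSO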
# Procedure, shortened: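 Impedance-based real-time growth of 22Rv1 prostate cells, read 80 h after dosing. Eight concentrations, 1:4 series, top 100 uM final (0.5% DMSO), n = 2; signal decrease scored against DMSO.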
# [4] = target: AR (gene 367) (UniProt P10275); assay: ACEA_AR_agonist_80hr: ACEA Biosciences xCELLigence Real-Time Cell Analysis on Androgen Receptor Agonism for Proliferation (AID 2283783);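 note: hits increase impedance growth signal above DMSO baseline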
# Procedure, shortened: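 Eight concentrations, 1:4 serial dilution from a 100 uM final top, in biological duplicate. Impedance-based real-time growth of 22Rv1 cells after overnight baseline, recorded hourly and read at 80 hours. Controls: testosterone, MG132, assay media.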
# Chain of AR (gene 367) (P10275 whole entry, looked up): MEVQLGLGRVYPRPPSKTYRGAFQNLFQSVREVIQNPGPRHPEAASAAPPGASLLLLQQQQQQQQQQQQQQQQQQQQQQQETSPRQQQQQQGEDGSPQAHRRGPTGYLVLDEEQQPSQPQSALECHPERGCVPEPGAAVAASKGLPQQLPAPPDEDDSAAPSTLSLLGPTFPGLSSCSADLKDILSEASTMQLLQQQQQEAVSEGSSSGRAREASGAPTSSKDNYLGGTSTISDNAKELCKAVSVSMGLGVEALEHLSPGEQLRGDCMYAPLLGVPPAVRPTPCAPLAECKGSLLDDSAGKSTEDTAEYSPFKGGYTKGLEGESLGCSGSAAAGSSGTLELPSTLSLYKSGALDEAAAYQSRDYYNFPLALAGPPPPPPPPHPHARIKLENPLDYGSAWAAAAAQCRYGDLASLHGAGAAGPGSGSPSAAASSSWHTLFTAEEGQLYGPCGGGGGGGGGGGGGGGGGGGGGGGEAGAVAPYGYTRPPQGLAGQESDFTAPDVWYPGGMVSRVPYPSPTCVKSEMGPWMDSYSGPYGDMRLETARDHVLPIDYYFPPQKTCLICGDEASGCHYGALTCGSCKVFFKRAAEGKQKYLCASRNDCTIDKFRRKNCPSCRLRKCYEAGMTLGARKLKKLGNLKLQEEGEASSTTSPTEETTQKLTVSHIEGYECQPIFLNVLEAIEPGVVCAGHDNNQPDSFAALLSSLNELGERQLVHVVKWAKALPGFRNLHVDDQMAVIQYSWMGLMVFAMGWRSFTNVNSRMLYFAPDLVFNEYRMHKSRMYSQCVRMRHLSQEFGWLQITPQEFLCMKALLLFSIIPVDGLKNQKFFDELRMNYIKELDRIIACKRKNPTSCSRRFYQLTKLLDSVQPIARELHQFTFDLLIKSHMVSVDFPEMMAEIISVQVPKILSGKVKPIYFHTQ
smiles,measurement,setting,value
COc1ccc(-c2ccccc2)cc1NNC(=O)OC(C)C,outcome,[1],inactive
same,AC50,[2],45.6 µM (active)
same,outcome,[3],inactive
CCCN(CC)CC1COC2(CCC(C(C)(C)C)CC2)O1 (configuration not stated),AC50,[1],81 µM (active)
same,outcome,[2],inactive
Clc1cccc(C(Cl)(Cl)Cl)n1,outcome,[1],inactive
same,outcome,[2],inactive
same,outcome,[3],inactive
CCCCC(C#N)(Cn1cncn1)c1ccc(Cl)cc1 (configuration not stated),outcome,[1],inactive
same,AC50,[2],56 µM (active)
CCOc1cc(C(C)(C)C)ccc1C1COC(c2c(F)cccc2F)=N1 (configuration not stated),AC50,[1],51.2 µM (active)
same,outcome,[4],inactive
same,AC50,[3],13.2 µM (active)
N#Cc1c[nH]cc1-c1cccc2c1OC(F)(F)O2,outcome,[1],inactive
same,AC50,[2],76.4 µM (active)
CCNC(=O)NC(=O)C(C#N)=NOC,outcome,[1],inactive
same,outcome,[2],inactive
O=C(Nc1ccccc1-c1ccc(Cl)cc1)c1cccnc1Cl,outcome,[1],inactive
same,outcome,[2],inactive
COP(=S)(OC)SCn1nnc2ccccc2c1=O,outcome,[4],inactive
same,AC50,[3],83.1 µM (active)
Cc1cc(C)nc(Nc2ccccc2)n1,outcome,[1],inactive
same,outcome,[2],inactive
CO/N=C(/C1=NOCCO1)c1ccccc1Oc1ncnc(Oc2ccccc2Cl)c1F,AC50,[1],91.8 µM (active)
same,AC50,[2],35.2 µM (active)
COC(=O)N(C(=O)N1CO[C@@]2(C(=O)OC)Cc3cc(Cl)ccc3C2=N1)c1ccc(OC(F)(F)F)cc1,AC50,[1],69.2 µM (active)
same,AC50,[3],40 µM (active)
COc1cc(OC)nc(NC(=O)NS(=O)(=O)c2ncccc2OCC(F)(F)F)n1,outcome,[2],inactive
CC(C)Nc1nc(Cl)nc(NC(C)C)n1,outcome,[1],inactive
same,outcome,[2],inactive
CS(=O)(=O)c1ccc(C(=O)C2C(=O)CCCC2=O)c([N+](=O)[O-])c1,outcome,[2],inactive
CC1(C)CON(Cc2ccccc2Cl)C1=O,outcome,[2],inactive
